# Test results from the supplement of paper PMC9135407.
# Where “and” joins values, the source holds several entries; their conditions need not be identical. Identical values can stand only once. Counter-ions that a name gives are not always drawn. The campaign covered roughly 5,800 compounds. About 620 (11%) showed activity. What follows is part of a selection rich in actives, with near analogues and random picks from the rest. Values without a mark were called inactive.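 Rule for the calls: active = score above a cut-off or among the top three wells of a plate; in these data no inactive exceeds 0.85.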
# Test system: primary human hepatic stellate cells (donor 1)
# Assay: scaled lipid accumulation score (0 = DMSO-like, 1 = nortriptyline-like); higher = stronger HSC inactivation (lipid re-accumulation), active = hit call of the paper
# Conditions: 48 h
# Procedure: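 Primary lipid accumulation screen in primary human hepatic stellate cell myofibroblasts (donor 1, passage 8) in 384-well plates. 100 nL of library compound was pin-transferred into 30 µL medium in duplicate, and cells were treated for 48 h. The 'Scaled' score combines distance from plate baseline, toxicity and reproducibility penalties, and is normalised to nortriptyline (positive) and DMSO (negative) controls on each plate. A hit is defined as scaled >0.85 or among the top 3 wells per plate.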
# [1] = library stock concentration: 3.33 mM
# [2] = library stock concentration: 1 mM
# [3] = library stock concentration: 2 mM
# [4] = library stock concentration: 10 mM
smiles,measurement,setting,value
O=C(c1ccccc1)c1ccc(N2CCOCC2)cc1O [DNA-PK Inhibitor V],scaled lipid accumulation score,[1],≤ 0
"CCCCC(C)(C)[C@H](O)/C=C/[C@H]1C(=O)C[C@H](O)[C@@H]1C/C=C\CCCC(=O)O [16,16-dimethyl Prostaglandin D2]",scaled lipid accumulation score,[2],≤ 0
O=C1NC(=O)[C@@H](c2cn3c4c(cccc24)CCC3)[C@@H]1c1c[nH]c2ccccc12 [Tivantinib],scaled lipid accumulation score,library stock concentration: 80 uM,≤ -0.009
same,scaled lipid accumulation score,library stock concentration: 400 uM,0.071
same,scaled lipid accumulation score,[3],≤ -0.009
same,scaled lipid accumulation score,[4],0.169
"CCCCCC(=O)CC[C@H]1C(=O)C[C@H](O)[C@@H]1C/C=C\CCCC(=O)O [13,14-dihydro-15-keto Prostaglandin D2]",scaled lipid accumulation score,[2],≤ 0
C=CC(=O)Nc1cc(Nc2nccc(-c3cn(C)c4ccccc34)n2)c(OC)cc1N(C)CCN(C)C [listing 1 of 3 here],scaled lipid accumulation score,[1],0.983 (active)
C=CC(=O)Nc1cc(Nc2nccc(-c3cn(C)c4ccccc34)n2)c(OC)cc1N(C)CCN(C)C [listing 2 of 3 here],scaled lipid accumulation score,[4],≤ 0
C=CC(=O)Nc1cccc(Nc2nc(Nc3ccc(N4CCN(C(C)=O)CC4)cc3OC)ncc2C(F)(F)F)c1,scaled lipid accumulation score,[1],≤ -0.009
same,scaled lipid accumulation score,[4],0.063
C=CC(=O)Nc1cc(Nc2nccc(-c3cn(C)c4ccccc34)n2)c(OC)cc1N(C)CCN(C)C [listing 3 of 3 here],scaled lipid accumulation score,[3],1.01 (active)
COc1cc(N2CCN(C)CC2)ccc1Nc1nccc(-c2cn(C)c3cnccc23)n1,scaled lipid accumulation score,[1],≤ -0.009
same,scaled lipid accumulation score,[4],0.446
C=CC(=O)Nc1cccc(Nc2nc(Nc3ccc(NC4CN(CCF)C4)cc3OC)ncc2C(F)(F)F)c1,scaled lipid accumulation score,[1],≤ -0.009
same,scaled lipid accumulation score,[4],0.811
"CCN1CCCC1CNC(=O)c1cc(S(N)(=O)=O)ccc1OC (single isomer, unassigned; (-)) [(-)-Sulpiride]",scaled lipid accumulation score,[4],≤ 0
O=C1CCc2c(ccc3ccccc23)O1 [Splitomicin],scaled lipid accumulation score,[4],≤ -0.006
CCCCC[C@@H](O)/C=C/[C@@H]1[C@H](C/C=C\CCCC(=O)O)[C@@H](O)C[C@H]1O [8-iso-15(R)-Prostaglandin F2.alpha.],scaled lipid accumulation score,[2],≤ 0
CCCCC[C@H](O)/C=C/[C@@H]1[C@@H](C/C=C\CCCC(=O)NC(CO)CO)[C@@H](O)C[C@H]1O [Prostaglandin F2.alpha. serinol amide],scaled lipid accumulation score,[2],≤ 0
Nc1ncnc2c1c(I)cn2[C@@H]1O[C@H](CO)[C@@H](O)[C@H]1O [5-Iodotubercidin],scaled lipid accumulation score,[1],≤ 0
CCCCC[C@H](O)/C=C/[C@H]1C=CC(=O)[C@@H]1C/C=C\CCCC(=O)O [Prostaglandin A2],scaled lipid accumulation score,[2],≤ 0 and ≤ -0.021
N=C(N)N/N=C/c1c(Cl)cccc1Cl [Guanabenz Acetate],scaled lipid accumulation score,[1],≤ 0
same,scaled lipid accumulation score,[4],0.578
CC(=O)O.N=C(N)N/N=C/c1c(Cl)cccc1Cl [Guanabenz acetate],scaled lipid accumulation score,[4],0.999 (active)
N=C(N)NC(=O)Cc1c(Cl)cccc1Cl [Guanfacine hydrochloride],scaled lipid accumulation score,,≤ 0
same,scaled lipid accumulation score,[4],0.148 and 0.048
N=C(N)NC(=O)Cc1c(Cl)cccc1Cl [Guanfacine HCl],scaled lipid accumulation score,library stock concentration: 7.1 mM,≤ -0.006
N=C(N)N/N=C/c1c(Cl)cccc1Cl [Guanabenz acetate],scaled lipid accumulation score,,0.45
same,scaled lipid accumulation score,library stock concentration: 6.9 mM,0.304
same,scaled lipid accumulation score,library stock concentration: 8.7 mM,0.227
same,scaled lipid accumulation score,[4],0.426 and 0.365
"CCCCCC#CCC#CCC#CCC#CCCCC(=O)O [5,8,11,14-Eicosatetraynoic acid]",scaled lipid accumulation score,[2],≤ -0.021
CCCCCCCCCCCCCCCC(=O)N[C@H]1CCOC1=O [N-hexadecanoyl-L-Homoserine lactone],scaled lipid accumulation score,[2],≤ 0
CN(C)CCC=C1c2ccccc2C=Cc2ccccc21 [Cyclobenzaprine hydrochloride],scaled lipid accumulation score,library stock concentration: 6.4 mM,0.579
same,scaled lipid accumulation score,[4],0.568
C(=C/CCN(C)C)(/c1c2cccc1)\c3c(cccc3)C=C2.Cl [Cyclobenzaprine hydrochloride],scaled lipid accumulation score,[4],0.991 (active)
CN(C)CCC=C1c2ccccc2C=Cc2ccccc21.Cl [Cyclobenzaprine HCl],scaled lipid accumulation score,[1],0.507 (active)
CN(C)CCC=C1c2ccccc2C=Cc2ccccc21 [Cyclobenzaprine HCl],scaled lipid accumulation score,[4],0.745
C(/c1c2cccc1)(=C/CCN(C)C)\c3c(cccc3)C=C2.Cl [Cyclobenzaprine hydrochloride],scaled lipid accumulation score,,0.86 (active)
CC(C(=O)O)c1ccc(CC2CCCC2=O)cc1 (stereo unspecified),scaled lipid accumulation score,[4],≤ 0
CC(C(=O)O)c1ccc(CC2CCCC2=O)cc1 (stereo unspecified) [loxoprofen],scaled lipid accumulation score,[4],0.127
C=C1CC[C@H](O)C/C1=C/C=C1\CCC[C@]2(C)[C@@H]([C@H](C)CCCC(C)(C)O)CC[C@@H]12 [Calcifediol],scaled lipid accumulation score,[1],≤ 0
same,scaled lipid accumulation score,library stock concentration: 5 mM,0.042
same,scaled lipid accumulation score,[4],≤ 0
Nc1nc2c(ncn2[C@@H]2O[C@H](CO)[C@@H](O)[C@@H]2O)c(=O)[nH]1 [Ara-G hydrate],scaled lipid accumulation score,[4],≤ 0
Oc1ccc(OC2CCCCO2)cc1 (stereo unspecified) [Deoxyarbutin],scaled lipid accumulation score,[1],≤ 0
same,scaled lipid accumulation score,[4],≤ -0.001
CC(=O)N(CC(O)CO)c1c(I)c(C(=O)NCCO)c(I)c(C(=O)NCC(O)CO)c1I (stereo unspecified),scaled lipid accumulation score,[4],≤ 0
O=C(OC[C@@H]1O[C@H]1c1ccccc1)Oc1ccc([N+](=O)[O-])cc1,scaled lipid accumulation score,[2],≤ 0
CCCCC[C@H](O)/C=C/[C@@H]1[C@@H](CC(=O)CCCCC(=O)O)[C@@H](O)C[C@H]1O [6-keto Prostaglandin F1.alpha.],scaled lipid accumulation score,[2],≤ 0
CCCCC[C@H](O)/C=C/[C@@H]1[C@@H](CC(=O)CCCCC(=O)O)[C@@H](O)C[C@H]1O [6-Keto-prostaglandin F1a],scaled lipid accumulation score,[2],≤ -0.021
COc1c/c(=C2\C=c3ccccc3=N2)[nH]/c1=C\c1[nH]c(C)cc1C [Obatoclax Mesylate (GX15-070)],scaled lipid accumulation score,[1],0.602
same,scaled lipid accumulation score,[4],0.617
CNCCc1ccccn1 [Betahistine 2HCl],scaled lipid accumulation score,[1],≤ 0
same,scaled lipid accumulation score,[4],≤ -0.001
CNCCc1ccccn1 [Betahistine hydrochloride],scaled lipid accumulation score,library stock concentration: 9.6 mM,≤ 0
CNCCc1c[nH]c(CCC(c2ccccc2)c2ccccc2)n1.O=C(O)C(=O)O.O=C(O)C(=O)O [N-Methylhistaprodifen dioxalate salt],scaled lipid accumulation score,[4],1.02 (active)
CNCCc1ccccn1 [Betahistine mesylate],scaled lipid accumulation score,,0.122
CC(NCCC(c1ccccc1)c1ccccc1)c1ccccc1 (stereo unspecified) [Fendiline hydrochloride],scaled lipid accumulation score,,0.144
same,scaled lipid accumulation score,[4],0.431
